How the values were obtained:
[1] = system: Vero E6 infected with SARS-CoV-2; test: morphology score (similarity to uninfected cells); higher = more like uninfected cells; conditions: 24 h
[2] = system: Vero E6 infected with SARS-CoV-2; test: SARS-CoV-2 infection rate relative to infected DMSO; higher = more infection, active = 60 or less; conditions: 24 h

SMILES	morphology score [1]	SARS-CoV-2 infection rate [2]
CC1(C)C(=O)NC2=C1C(=O)C(=O)c1ccccc12 (0.833333 µM)	-0.0548	114% (inactive)
O=S(=O)(Cc1ccccc1)Nc1ccc(-c2ccc3c(cnn3-c3ccc(F)cc3)c2)c(C(F)(F)F)c1 (10 µM)	0.22	91.5% (inactive)
O=C(O)CCc1cc(I)c(Oc2ccc(O)cc2)c(I)c1 [diiodothyropropionic-acid] (10 µM)	0.207	92% (inactive)
N#Cc1ccc(C2CCCc3cncn32)cc1 (centres undefined) [fadrozole] (10 µM)	0.114	102% (inactive)
Cc1cc2ncc(C(=O)NCC(C)(C)NCC(=O)N3CCC[C@H]3C#N)cn2n1 [anagliptin] (10 µM)	-0.112	110% (inactive)
CN1C(=O)COc2c(C(=O)NC3CN4CCC3CC4)cc(Cl)cc21 (centres undefined) [azasetron] (10 µM)	0.143	98% (inactive)
CCOC(=O)CC(=O)N1CCSC1COc1ccccc1OC (centres undefined) [moguisteine] (10 µM)	0.165	99.5% (inactive)
CCC[C@H](NC(=O)/C(C#N)=C/c1cccc(Br)n1)c1ccccc1 (0.833333 µM)	0.143	108% (inactive)
O=C(O)C[C@H](O)C(=O)O [malic-acid] (10 µM)	-0.0659	104% (inactive)
COc1ccccc1C(=O)Nc1cc2c(cc1N1CCCC1)n(C)c(=O)n2C (10 µM)	0.0131	93.5% (inactive)
COc1cc2c(cc1O)C(CCc1ccc(Cl)cc1)N(C)CC2 (centres undefined) (10 µM)	0.298	72% (inactive)
N#Cc1c(N)nc(SCc2csc(-c3ccc(Cl)cc3)n2)c(C#N)c1-c1ccc(OCCO)cc1 [capadenoson] (10 µM)	-0.145	115% (inactive)

From the supplement of paper PMC13380429
